Screening results deposited in PubChem by several laboratories.
Hits are enriched below; roughly 3.4% of the tested compounds scored in any of these assays.
NF-kB neuron act: raises NF-kB expression in human neuronal cells; NF-kB reporter expression; stronger effect = higher value; fold change at 12.5 µM; 190,000 compounds, 1.6% hits; AID 1239; in the data active means fold change above about 3.3
APP 5'UTR act: activates APP 5'UTR luciferase reporter. 190,000 compounds, 1% hits. activation, % at 2 µM. SH-SY5Y APP 5'UTR luciferase reporter, luminescence; zero percent = DMSO vehicle wells;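 active means activation above a set limit, based on mean plus 3 SD of controls, cut at about 140% in these data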
ssDAF12 agonist: activates DAF-12 receptor from parasite S. stercoralis; HEK293 ssDAF-12/GRIP1 lit1-tk-luc reporter, luminescence; % of 3 µM dafachronic acid response; activation, % at 6.8 µM; 370,000 compounds, 1% hits; AID 652126;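 active means activation above the mean over all tested compounds plus 3 SD, cut at about 0.9% in these data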;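 further: 0% = DMSO-only wells and 100% = 3 µM delta7-dafachronic acid wells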
hgDAF12 agonist: activates the H. glycines DAF-12 receptor ligand-binding domain. HEK293 GAL4-hgDAF12 UAS-luciferase reporter, agonist luminescence; normalized to butyrate control. activation, % at 6.8 µM. AID 687014. 370,000 compounds, 1.8% hits;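 active means activation above a cutoff set at the mean of all screened compounds plus 3 SD, cut at about 10% in these data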;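 further: 0% = DMSO wells and 100% = sodium butyrate wells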
hcDAF-12 act: H. contortus DAF-12 activation, primary screen | 370,000 compounds, 1.4% hits | activation, % at 6.8 µM | AID 652067 | HEK293 hcDAF-12 lit1-tk-luc reporter, luminescence; 0% DMSO, 100% Δ7-dafachronic acid;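 active means activation above the mean of all tested compounds plus 3 SD, cut at about 5.5% in these data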;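 further: 100% = response to 3 µM Δ7-dafachronic acid high control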
An asterisk follows results filed as active; · = no result shown.

SMILES	NF-kB neuron act	APP 5'UTR act	ssDAF12 agonist	hgDAF12 agonist	hcDAF-12 act
Cc1ccc(SCc2nc(-c3ccccn3)no2)cc1	1.7	37	0	8	2
C=CCN1[C@@H](C)COc2cccc(F)c2S1(=O)=O	·	·	-1	2	-3
CCOc1ccc2nc(Cl)c(C3CC(c4ccco4)=NN3S(=O)(=O)c3ccccc3)cc2c1 (stereo not drawn)	0.93	6	1.4*	2	-1
CN1C(=O)c2cc(NC(=O)Cc3cccs3)ccc2OC[C@@H]2O[C@@H](CC(=O)N[C@H]3CCN(Cc4ccccc4)C3)CC[C@@H]21	·	·	-1	2	-2
O=C(C1CCCN1S(=O)(=O)c1ccccc1[N+](=O)[O-])N1CCc2ccccc2C1 (stereo not drawn)	·	·	-1	1	0
Cc1cccc(N/N=C2/COC(C)(C)CC2=O)c1	1.2	71	0	13*	5
O=C(C1CCCN1C(=O)c1cccs1)N1CCc2ccccc21 (stereo not drawn)	1.1	19	0	1	6.0*
CCOCCCNC(=O)c1cc2c(-c3ccc(Cl)cc3)nn(C)c2s1	0.59	4	-1	2	5
O=c1[nH]c2ccccc2nc1-c1cccs1	1.7	29	0	4	2
CN1CCC(N[C@@H](Cc2ccccc2)C(=O)NCC(c2ccccc2)c2ccccc2)(C(=O)NC2CCCCC2)CC1	·	·	0	-4	-2
O=C(/C=C/Nc1ccc(F)cc1F)c1ccc(Br)cc1	·	·	-1	6	4
O=S(=O)(c1ccccc1)c1cnc(-c2cccnc2)nc1-c1ccc(Cl)c(Cl)c1	1.4	-20	1.6*	1	0
Cc1ccccc1Cn1nnc(-c2ccc3c(c2)OCO3)n1	2	15	0	7	0
COc1cccc(NC(=O)c2ncc(Cl)c(Cl)c2Cl)c1	1.4	61	-2	11*	3
CC(C)c1ccc2nc(N)sc2c1	3.1	122	-1	11*	5.8*
COC(=O)c1sc(NC(=S)NC(=O)c2ccccc2)nc1C	1	84	0	1	4
Cc1ccc(NC(=O)CN(C)C(=O)c2cc3c(s2)CCCCC3)cc1	·	·	-1	0	-1
CN(N=O)c1ccc(C=C2C=Cc3ccccc32)cc1	·	·	1.0*	11*	7.4*
CCOC(=O)C1CCCN1C(=O)C1(NC(C)=O)CCCC1 (stereo not drawn)	·	·	-1	12*	-1
Cn1cnc(NCc2ccccc2)c1[N+](=O)[O-]	·	·	3.4*	0	1
O=S1(=O)C=CCN1Cc1cn(Cc2ccc(C(F)(F)F)cc2)nn1	·	·	-1	1	-2
Cc1ccc(-c2nnc(/C=C/c3ccccc3)o2)cc1	1.2	-7	-1	11*	3
Cc1cccc(C(=O)N2CCc3cc(-c4csc(NC(=O)CN5CCCC5)n4)ccc32)c1	·	·	-1	1	-1
O=C(CSc1ccc(Br)cc1)NC1CCCCCC1	·	·	1.9*	3	0
Nc1c(C(=O)N/N=C/c2cccnc2)oc2nc(-c3ccco3)cc(-c3ccco3)c12	·	·	0.9*	1	3
SMILES	NF-kB neuron act	APP 5'UTR act	ssDAF12 agonist	hgDAF12 agonist	hcDAF-12 act
N/C(=N\OC(=O)Nc1ccccc1)c1ncc(C(F)(F)F)cc1Cl	1.5	3	0	0	5.6*
Cc1cccc(C(=O)n2c(=S)nc3ccccn32)c1	4.4*	122	·	·	·
O=c1oc2ccc(Br)cc2cc1-c1nc2ccccc2o1	1.2	2	-1	0	2
Cc1c(-c2nc(N)nc(Nc3ccccc3)n2)oc2ccccc12	3	154*	0	11*	3
c1ccc(-c2ccc3c(n2)CCCN3Cc2ccccn2)cc1	·	·	0	8	3
CCCCC(=O)N[C@H]1CC[C@@]23CCCN2C(=O)CCC[C@H]3[C@H]1C	·	·	-2	2	0
CCn1c(C2CCN(Cc3ccccc3)CC2)n[nH]c1=S	1	154*	-1	-1	0
Cc1cccc(OCC(=O)N/N=C/c2ccc3c(c2)OCO3)c1	1	4	1.2*	1	0
CC1CCN(C(=O)c2cc(-c3ccco3)on2)CC1	·	·	0	8	4
